Results from paper PMC4242493, “Sequence specificity incompletely defines the genome-wide occupancy of Myc”.
In all, about 33,000 sequences were measured (“normalized occupancy”: median about 0.075, highest 2% from about 0.095 on). The full list was thinned out, with the highest values kept by preference.

What follows are sequences tested against MaxL homodimer (Homo sapiens, UniProt P61244 1-160) (assay: universal protein-binding microarray (PBM); PBS-based mixture, 10 nM His-tagged protein dimer, 2% milk, 200 ng/uL BSA, 50 ng/uL salmon testes DNA, 0.02% TX-100; detection with Alexa 488 anti-His antibody;; high values mean tight binding). Conditions: protein: recombinant; tags: C-terminal His-tag (pET21a); chain copies: 2; dsDNA, one strand shown.
Sequence of MaxL homodimer (P61244 whole entry): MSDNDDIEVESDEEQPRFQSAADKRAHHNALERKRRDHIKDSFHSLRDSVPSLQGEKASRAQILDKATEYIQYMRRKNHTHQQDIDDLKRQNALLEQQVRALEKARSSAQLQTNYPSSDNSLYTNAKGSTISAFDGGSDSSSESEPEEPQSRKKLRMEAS
Procedure, shortened: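 Arrays of the 'all 10-mer' universal design (Agilent 4 x 44 K) were exposed to 10 nM His-tagged protein dimer, stained with 10 ng/μL fluorophore-conjugated anti-His antibody and read on a GenePix 4400A to give a fluorescence intensity for each 8-mer. Binding occupancy is each intensity divided by the highest-ranked intensity.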
Sequence CAGGGGGA has a binding signal of 0.0851 normalized occupancy.
In the case of ACGCCTCC, the binding signal is reported as 0.0771 normalized occupancy.
Work on ATGCTATA yielded a binding signal of 0.0889 normalized occupancy.
GACGAGAC was tested, and the binding signal was 0.0761 normalized occupancy.
AAATAAAA gave a binding signal of 0.079 normalized occupancy.
AAACGAAG showed a binding signal of 0.0718 normalized occupancy.
ACATGTCG showed a binding signal of 0.1 normalized occupancy.
AGGGAGCG showed a binding signal of 0.0763 normalized occupancy.
With ACTCACAT the binding signal was 0.0886 normalized occupancy.
For ATGAGGGC, the binding signal was 0.0956 normalized occupancy.
With CGCATGCG the binding signal was 0.133 normalized occupancy.
For ATACAAGG, the binding signal was 0.0755 normalized occupancy.
AAGAGCAC showed a binding signal of 0.0774 normalized occupancy.
For ACACGAGC, the binding signal was 0.0815 normalized occupancy.
In the case of AAGTGGAA, the binding signal is reported as 0.072 normalized occupancy.
Work on CACGGGGC yielded a binding signal of 0.0863 normalized occupancy.
ATATATGG showed a binding signal of 0.0895 normalized occupancy.
CAGCATGG showed a binding signal of 0.13 normalized occupancy.
With AGTATGAG the binding signal was 0.0766 normalized occupancy.
CATGCATG gave a binding signal of 0.121 normalized occupancy.
CACGTTTC was tested, and the binding signal was 0.105 normalized occupancy.
GATGATTA gave a binding signal of 0.0816 normalized occupancy.
Sequence CAATGCTC has a binding signal of 0.0774 normalized occupancy.
Sequence ATTATGTA has a binding signal of 0.0828 normalized occupancy.
For ACACGCTA, the binding signal was 0.0915 normalized occupancy.
Work on AAAGCGTG yielded a binding signal of 0.11 normalized occupancy.
Sequence CCACGCGG has a binding signal of 0.32 normalized occupancy.
Work on AGCTCCAA yielded a binding signal of 0.0722 normalized occupancy.
CGGAGGTA showed a binding signal of 0.0743 normalized occupancy.
For CCACCACG, the binding signal was 0.0914 normalized occupancy.
With CACATGTC the binding signal was 0.159 normalized occupancy.
For CCCACGAA, the binding signal was 0.0758 normalized occupancy.
ATATGGTA showed a binding signal of 0.0884 normalized occupancy.
Work on GATGCAAA yielded a binding signal of 0.0761 normalized occupancy.
CCATTCGC gave a binding signal of 0.0743 normalized occupancy.
Work on CATGCGCA yielded a binding signal of 0.125 normalized occupancy.
AGCACGTC was tested, and the binding signal was 0.081 normalized occupancy.
ACATGAGA was tested, and the binding signal was 0.0971 normalized occupancy.
Sequence CCACACGA has a binding signal of 0.0959 normalized occupancy.
GTGTCGTA gave a binding signal of 0.0815 normalized occupancy.
For AAAGCATA, the binding signal was 0.0783 normalized occupancy.
In the case of CCGTGGCA, the binding signal is reported as 0.077 normalized occupancy.
AAGCATGC was tested, and the binding signal was 0.118 normalized occupancy.
For ACGATCAA, the binding signal was 0.0748 normalized occupancy.
CTCAACCC was tested, and the binding signal was 0.072 normalized occupancy.
Sequence GAACATAC has a binding signal of 0.0829 normalized occupancy.
Sequence CAACATCG has a binding signal of 0.0784 normalized occupancy.
CAAGCATG was tested, and the binding signal was 0.105 normalized occupancy.
Sequence CGTGTATA has a binding signal of 0.0906 normalized occupancy.
TATTACAA gave a binding signal of 0.0802 normalized occupancy.
With AATGCGGG the binding signal was 0.0799 normalized occupancy.
GAGCGTGA showed a binding signal of 0.0923 normalized occupancy.
With CTACGCCA the binding signal was 0.0777 normalized occupancy.
For TGAGAGAA, the binding signal was 0.0879 normalized occupancy.
Sequence CAATGCAC has a binding signal of 0.0848 normalized occupancy.
Work on ATGCAATG yielded a binding signal of 0.08 normalized occupancy.
Sequence ACCCCGTA has a binding signal of 0.0818 normalized occupancy.
Work on AAGCTATC yielded a binding signal of 0.0722 normalized occupancy.
For AAGGTGTC, the binding signal was 0.0775 normalized occupancy.
In the case of ATTGATTG, the binding signal is reported as 0.0769 normalized occupancy.
Sequence GATCCGCA has a binding signal of 0.0769 normalized occupancy.
For CGTGGTAA, the binding signal was 0.096 normalized occupancy.
In the case of CATGGCTC, the binding signal is reported as 0.09 normalized occupancy.
In the case of CACGCCCA, the binding signal is reported as 0.0892 normalized occupancy.
CCACGAGA gave a binding signal of 0.1 normalized occupancy.
Sequence GGCTTCCA has a binding signal of 0.0728 normalized occupancy.
In the case of CTCGCCTC, the binding signal is reported as 0.0748 normalized occupancy.
In the case of CCATGACC, the binding signal is reported as 0.0831 normalized occupancy.
Sequence CTATAGGA has a binding signal of 0.0753 normalized occupancy.
In the case of GTTTAGAA, the binding signal is reported as 0.0757 normalized occupancy.
For CATTCAGC, the binding signal was 0.0725 normalized occupancy.
Sequence CATGCAAG has a binding signal of 0.0837 normalized occupancy.
Sequence AGCATGAT has a binding signal of 0.107 normalized occupancy.
AGCACGTG showed a binding signal of 1 normalized occupancy.
In the case of AATGCTCG, the binding signal is reported as 0.0783 normalized occupancy.
CCACGGGA showed a binding signal of 0.0794 normalized occupancy.
With ACGTGCAT the binding signal was 0.104 normalized occupancy.
ACCCACAT gave a binding signal of 0.0932 normalized occupancy.
CTTATTAC showed a binding signal of 0.0796 normalized occupancy.
ATGTTGTG showed a binding signal of 0.0817 normalized occupancy.
Sequence GAACACAC has a binding signal of 0.0767 normalized occupancy.
Work on AAAACGTA yielded a binding signal of 0.0744 normalized occupancy.
With ACGAGGCT the binding signal was 0.0805 normalized occupancy.
Work on AAACGAGG yielded a binding signal of 0.081 normalized occupancy.
With ACATGGCT the binding signal was 0.0932 normalized occupancy.
CGCGTGTA showed a binding signal of 0.123 normalized occupancy.
Work on CATGTTGC yielded a binding signal of 0.0999 normalized occupancy.
With AATGGGGG the binding signal was 0.0803 normalized occupancy.
ACCTGGCT was tested, and the binding signal was 0.0765 normalized occupancy.
In the case of ATCCACGC, the binding signal is reported as 0.109 normalized occupancy.
For CGTACGCC, the binding signal was 0.0757 normalized occupancy.
With AGGCTTTA the binding signal was 0.0758 normalized occupancy.
TATATGCA gave a binding signal of 0.0896 normalized occupancy.
ACTGACGA showed a binding signal of 0.0719 normalized occupancy.
In the case of CCTTAACC, the binding signal is reported as 0.0754 normalized occupancy.
For GCACGTAC, the binding signal was 0.0883 normalized occupancy.
Work on ACAACGGG yielded a binding signal of 0.0774 normalized occupancy.
CCACGGGG was tested, and the binding signal was 0.097 normalized occupancy.
For CCATAGGA, the binding signal was 0.0736 normalized occupancy.
In the case of CACGCGCG, the binding signal is reported as 0.133 normalized occupancy.
ACGTGCGA was tested, and the binding signal was 0.093 normalized occupancy.
Work on AACCATGT yielded a binding signal of 0.0862 normalized occupancy.
For GAGCATGC, the binding signal was 0.113 normalized occupancy.
In the case of AGAACGAC, the binding signal is reported as 0.0774 normalized occupancy.
CTATTTTC gave a binding signal of 0.0775 normalized occupancy.
For GACGCGTA, the binding signal was 0.0737 normalized occupancy.
In the case of AGTGGTCA, the binding signal is reported as 0.0751 normalized occupancy.
Sequence ATGTGAGC has a binding signal of 0.0803 normalized occupancy.
CTTGTAAC showed a binding signal of 0.0775 normalized occupancy.
For ACCACGAA, the binding signal was 0.0771 normalized occupancy.
Work on CACACGTG yielded a binding signal of 0.553 normalized occupancy.
CCCCTTTC was tested, and the binding signal was 0.0738 normalized occupancy.
ATTTTCTA gave a binding signal of 0.0856 normalized occupancy.
AACACGAG gave a binding signal of 0.11 normalized occupancy.
GAACCAAC showed a binding signal of 0.0752 normalized occupancy.
In the case of ACGCGTAG, the binding signal is reported as 0.0796 normalized occupancy.
ATGTGGTG gave a binding signal of 0.0894 normalized occupancy.
In the case of AACAGCAT, the binding signal is reported as 0.087 normalized occupancy.
ATCATGGA was tested, and the binding signal was 0.0834 normalized occupancy.
ACACATCC gave a binding signal of 0.0784 normalized occupancy.
Sequence AGGCACCT has a binding signal of 0.078 normalized occupancy.
With ACGAAAGC the binding signal was 0.0763 normalized occupancy.
AATTATCG gave a binding signal of 0.0772 normalized occupancy.
Work on GAGGTGGC yielded a binding signal of 0.0764 normalized occupancy.
AAAGCACG gave a binding signal of 0.0922 normalized occupancy.
With AGTCCCCC the binding signal was 0.0801 normalized occupancy.
In the case of AGTAGTAA, the binding signal is reported as 0.0731 normalized occupancy.
In the case of CAGGCGGG, the binding signal is reported as 0.0747 normalized occupancy.
GATGCTAA showed a binding signal of 0.0749 normalized occupancy.
AAATGCGG was tested, and the binding signal was 0.0791 normalized occupancy.
AACGCTGG was tested, and the binding signal was 0.0764 normalized occupancy.
For GACGGTCA, the binding signal was 0.0718 normalized occupancy.
With AGGTCACG the binding signal was 0.082 normalized occupancy.
CACCATGC was tested, and the binding signal was 0.108 normalized occupancy.
For CACATACG, the binding signal was 0.0784 normalized occupancy.
ACGAGAGG showed a binding signal of 0.0776 normalized occupancy.
Work on ATAATACC yielded a binding signal of 0.08 normalized occupancy.
With AACGCGCG the binding signal was 0.0803 normalized occupancy.
Sequence CGTACGGC has a binding signal of 0.0778 normalized occupancy.
Work on GATTTGAC yielded a binding signal of 0.0751 normalized occupancy.
GACCAGCA showed a binding signal of 0.0755 normalized occupancy.
AATGAACC was tested, and the binding signal was 0.0718 normalized occupancy.
For ATGGCAGG, the binding signal was 0.0815 normalized occupancy.
Work on CCTAAGGA yielded a binding signal of 0.0757 normalized occupancy.
Sequence CGTGTTCA has a binding signal of 0.1 normalized occupancy.
Work on AGAGTTAA yielded a binding signal of 0.0737 normalized occupancy.
Sequence CAAACGTC has a binding signal of 0.0739 normalized occupancy.
GTTCGTAA was tested, and the binding signal was 0.0774 normalized occupancy.
AGACGTCC gave a binding signal of 0.0732 normalized occupancy.
In the case of ATGTGTCG, the binding signal is reported as 0.0903 normalized occupancy.
CCACACCA showed a binding signal of 0.0899 normalized occupancy.
For CGAATGCA, the binding signal was 0.0799 normalized occupancy.
GTACTACA showed a binding signal of 0.0864 normalized occupancy.
For GCACGAGA, the binding signal was 0.098 normalized occupancy.
TACGAGGA was tested, and the binding signal was 0.0793 normalized occupancy.
In the case of CTATGCAC, the binding signal is reported as 0.0874 normalized occupancy.
In the case of GGATGCTA, the binding signal is reported as 0.0763 normalized occupancy.
ACTATAAC showed a binding signal of 0.0847 normalized occupancy.
In the case of AAGTGTTC, the binding signal is reported as 0.0784 normalized occupancy.
In the case of CTTTTGGA, the binding signal is reported as 0.0744 normalized occupancy.
In the case of CTGCATGC, the binding signal is reported as 0.1 normalized occupancy.
With AAACGTGC the binding signal was 0.101 normalized occupancy.
With ATGGACTA the binding signal was 0.0826 normalized occupancy.
AAGAACAT gave a binding signal of 0.08 normalized occupancy.
With ATGTGGAA the binding signal was 0.0936 normalized occupancy.
With CATGCTTC the binding signal was 0.106 normalized occupancy.
GCATATCC showed a binding signal of 0.0834 normalized occupancy.
AACAATGC showed a binding signal of 0.0816 normalized occupancy.
Sequence AAGCATTC has a binding signal of 0.0773 normalized occupancy.
For AACTCTAC, the binding signal was 0.0729 normalized occupancy.
In the case of CCGTGCTA, the binding signal is reported as 0.0812 normalized occupancy.
Work on GTGAGTGA yielded a binding signal of 0.0775 normalized occupancy.
